Assay results taken from a collection of fitness landscapes (doi:10.1038/s41467-024-54723-y).
The full ranking holds about 18,000 sequences; the median of “TetR repression strength (sort-seq, GFP reporter)” is about 0.23, and the highest 2% start at about 0.68. The sample as a whole holds a higher share of the highest values than the screen did.

Target: TetR (class B, Tn10) (UniProt P04483)
Test: TetR repression strength (sort-seq, GFP reporter) (relative to tetO2 = 1); higher = stronger repression
Conditions: E. coli
How it was run: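 Escherichia coli SIG10-MAX cells carried a low-copy plasmid library in which eight operator positions were randomized between a constitutive promoter and sfGFP, and TetR was expressed constitutively. After 5 h of growth at 37 °C in LB with 50 µg/mL chloramphenicol, 10^6 cells were FACS-sorted into 13 fluorescence bins, and each bin was Illumina-sequenced. Repression strength was the top bin index plus one minus the read-weighted mean bin, divided by the value for the unaltered operator. Across three independent transformations, only library members with ≥30 reads in every replicate and a CV ≤0.5 were averaged.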

TetR (class B, Tn10), sequence (P04483 whole entry): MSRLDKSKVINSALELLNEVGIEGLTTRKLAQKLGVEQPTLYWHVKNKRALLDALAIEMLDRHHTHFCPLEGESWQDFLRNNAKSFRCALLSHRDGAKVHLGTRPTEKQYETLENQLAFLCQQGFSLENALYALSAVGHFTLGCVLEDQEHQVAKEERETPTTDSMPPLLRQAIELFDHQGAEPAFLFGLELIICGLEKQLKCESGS

Sequence | TetR repression strength
TCCCGGATAGTGTCGGAGA | 0.141
TCCCGCTAAGTAGGCGAGA | 0.0386
TCCCTGAAAGTCTGCGAGA | 0.134
TCCCAGTGAGTGTCGGAGA | 0.183
TCCCATTCAGTTATAGAGA | 0.596
TCCCGGTCAGTGACAGAGA | 0.666
TCCCGGCCAGTTCGTGAGA | 0.197
TCCCGAGGAGTGGCTGAGA | 0.0686
TCCCGAGCAGTGCCAGAGA | 0.684
TCCCGAACAGTGGGTGAGA | 0.949
TCCCTGAGAGTCGATGAGA | 0.237
TCCCTTCTAGTTACTGAGA | 0.464
TCCCGTCTAGTTAAGGAGA | 0.811
TCCCAGTGAGTGATAGAGA | 0.528
TCCCGACCAGTGCAGGAGA | 0.805
TCCCAATCAGTGAAGGAGA | 0.671
TCCCGCCGAGTTAAGGAGA | 0.19
TCCCGGGGAGTCCTCGAGA | 0.242
TCCCCTCTAGTGTAAGAGA | 0.155
TCCCAATCAGTGTGTGAGA | 0.101
TCCCATACAGTGCGCGAGA | 0.394
TCCCGTCGAGTCCCGGAGA | 0.402
TCCCTCTGAGTTTGCGAGA | 0.335
